# Laboratory results: PubChem BioAssay
# For part of these data: Results with a measured potency or affinity are listed apart. Inconclusive results are not listed. Calls of active or inactive are those of the source.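 Rule for the calls, unless noted: active = fitted dose curve reaches 40% lysis signal rise at or below the highest valid concentration tested for that sample; inconclusive = flat fit between 30% and 70%, or poor curve fit; inactive = signal falls, stays flat within 30%, or no crossing.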
# Tests used:
# [1] = binders of probe aFSTL3 on microarray, primary screen, stem cell growth factor project, biochemical, small-molecule microarray, fluorescence 635/667 (AID 1064); conditions: higher = more signal;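 note: measures binding of the biotinylated anti-FSTL3 antibody to printed compounds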
# [2] = binders from COS7 lysate, DM2A8 probe, primary screen, torsin A project, cell lysate, small-molecule microarray, fluorescence 635/667 (AID 1065); conditions: higher = more signal, COS7 lysate expressing mutant human TOR1A
# [3] = binders of probe aFGF2 on microarray, primary screen, stem cell growth factor project, biochemical, small-molecule microarray, fluorescence 635/667 (AID 1067); conditions: higher = more signal;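 note: measures binding of biotinylated aFGF2 protein to printed compounds on slides; z-score merges feature fluorescence and signal-to-noise across triplicate slides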
# [4] = binders of probe aFGF10 on microarray, primary screen, stem cell growth factor project, biochemical, small-molecule microarray, fluorescence 635/667 (AID 1071); conditions: higher = more signal;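 note: score merges 667 nm spot intensity and signal to noise from triplicate slides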
# [5] = biological target: Neurogenic locus notch homolog protein 2 (Homo sapiens) (UniProt Q04721); assay: Notch2 binders on small-molecule microarrays, primary screen, biochemical, small-molecule microarray, 635 nm fluorescence, stem cell growth factors (AID 1073); conditions: Notch2 binding, higher = more signal
# [6] = biological target: Pro-neuregulin-1, membrane-bound isoform (Homo sapiens) (UniProt Q02297); assay: NRG1 binders on small-molecule microarrays, primary screen, psychiatric disease protein project, biochemical, small-molecule microarray, fluorescence 635/667 (AID 1075); conditions: NRG1 binding, 635 nm fluorescence, higher = more signal;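 note: score combines 667 nm spot fluorescence with signal to noise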
# [7] = test system: Neuregulin-1 EGF-like domain; assay: binders of neuregulin-1 EGF-like domain, primary screen, biochemical, small-molecule microarray, 635 nm fluorescence (AID 1081); conditions: small-molecule microarray binding, higher = more signal;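 note: binding of the protein to compounds printed on small-molecule microarray slides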
# [8] = FRG1 promoter luciferase signal modulators, primary screen, FRG1 inhibition for FSHD, cell-based, C2C12 myotubes, firefly/Renilla luciferase, luminescence (AID 1084); conditions: higher = more signal, called active from +8 up or from −8 down
# [9] = binders of probe aFST on microarray, primary screen, stem cell growth factor project, biochemical, small-molecule microarray, fluorescence 635/667 (AID 1086); conditions: higher = more signal;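 note: score merges 667 nm fluorescence with signal-to-noise of each printed compound spot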
# [10] = binders of probe aHhip on microarray, primary screen, stem cell growth factor project, biochemical, small-molecule microarray, fluorescence 635/667 (AID 1087); conditions: higher = more signal;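 note: score merges spot fluorescence at 667nm with spot signal to noise ratio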
# [11] = test system: PRMT1 (protein arginine N-methyltransferase 1); assay: PRMT1 binders on small-molecule microarrays, primary screen, biochemical, small-molecule microarray, 635 nm fluorescence (AID 1088); conditions: small-molecule microarray binding, higher = more signal;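 note: binding of Prmt1 protein to compounds spotted on small-molecule microarray slides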
# [12] = yeast growth modulation, basal conditions, primary screen, YJM789 clinical isolate, OD600, 24 h (AID 1089);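 note: growth of clinical yeast isolate S. cerevisiae YJM 789 seeded 1000 cells per well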; conditions: S. cerevisiae YJM789 growth, higher = more signal, called active from +8 up or from −8 down
# [13] = fission yeast growth modulation, primary screen, strain 972, OD600, 24 h, no modulator (AID 1090);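 note: basal condition with compound alone and no growth modifier present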; conditions: S. pombe 972 growth, higher = more signal, called active from +8 up or from −8 down
# [14] = S. cerevisiae growth modulation with rapamycin, primary screen, strain BY4716, OD600, 96 h (AID 1091); conditions: higher = more signal, called active from +8 up or from −8 down
# [15] = biological target: Torsin-1A-interacting protein 2 (Homo sapiens) (UniProt Q8NFQ8); assay: LULL1 binders on small-molecule microarray, primary screen, cell lysate, human LULL1 lysate, 635/667 nm fluorescence (AID 1092); conditions: hLULL1 lysate binding, 635 nm fluorescence, higher = more signal;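 note: probe is lysate of COS7 cells overexpressing human LULL1; score merges per-feature 667 nm fluorescence with signal-to-noise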
# [16] = E. coli growth modulation, two-sided OD650, primary screen, E. coli filamentation project, strain DRC41, 24 h (AID 1093); conditions: OD650, 24 h, higher = more signal, called active from +8 up or from −8 down;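 note: MC1000 strain lacking acrAB efflux and sulA so SOS filamentation is blocked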
# [17] = Cryptococcus neoformans growth inhibition, dose response, Alamar Blue, cherry-picks (AID 686998;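 active = falling signal with fitted half-maximal potency no higher than twice the top valid tested dose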)
# [18] = inducers of Cryptococcus neoformans cell lysis, dose response, AK release luminescence, cherry-picks (AID 687000);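 note: luminescent detection of adenylate kinase leaking from lysed yeast; 0% = median neutral control signal and 100% = double that signal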
# [19] = HepG2 cell cytotoxicity, dose response, cytotoxicity control, cherry-picks, set 2 (AID 687002;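 active = a dose-response fit showing signal loss, with half-maximal concentration no higher than twice the top tested dose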)
# [20] = HeLa cell cytotoxicity, dose response, cytotoxicity control, ATP luminescence, cherry-pick samples (AID 687004;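 active = a fitted half-maximal concentration no higher than twice the top valid tested dose, with signal falling as cells die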;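 note: 0% = neutral control median and -100% = staurosporine 10 µM control median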)
# Chain of Neurogenic locus notch homolog protein 2 (Homo sapiens) (Q04721 whole entry, looked up, canonical isoform): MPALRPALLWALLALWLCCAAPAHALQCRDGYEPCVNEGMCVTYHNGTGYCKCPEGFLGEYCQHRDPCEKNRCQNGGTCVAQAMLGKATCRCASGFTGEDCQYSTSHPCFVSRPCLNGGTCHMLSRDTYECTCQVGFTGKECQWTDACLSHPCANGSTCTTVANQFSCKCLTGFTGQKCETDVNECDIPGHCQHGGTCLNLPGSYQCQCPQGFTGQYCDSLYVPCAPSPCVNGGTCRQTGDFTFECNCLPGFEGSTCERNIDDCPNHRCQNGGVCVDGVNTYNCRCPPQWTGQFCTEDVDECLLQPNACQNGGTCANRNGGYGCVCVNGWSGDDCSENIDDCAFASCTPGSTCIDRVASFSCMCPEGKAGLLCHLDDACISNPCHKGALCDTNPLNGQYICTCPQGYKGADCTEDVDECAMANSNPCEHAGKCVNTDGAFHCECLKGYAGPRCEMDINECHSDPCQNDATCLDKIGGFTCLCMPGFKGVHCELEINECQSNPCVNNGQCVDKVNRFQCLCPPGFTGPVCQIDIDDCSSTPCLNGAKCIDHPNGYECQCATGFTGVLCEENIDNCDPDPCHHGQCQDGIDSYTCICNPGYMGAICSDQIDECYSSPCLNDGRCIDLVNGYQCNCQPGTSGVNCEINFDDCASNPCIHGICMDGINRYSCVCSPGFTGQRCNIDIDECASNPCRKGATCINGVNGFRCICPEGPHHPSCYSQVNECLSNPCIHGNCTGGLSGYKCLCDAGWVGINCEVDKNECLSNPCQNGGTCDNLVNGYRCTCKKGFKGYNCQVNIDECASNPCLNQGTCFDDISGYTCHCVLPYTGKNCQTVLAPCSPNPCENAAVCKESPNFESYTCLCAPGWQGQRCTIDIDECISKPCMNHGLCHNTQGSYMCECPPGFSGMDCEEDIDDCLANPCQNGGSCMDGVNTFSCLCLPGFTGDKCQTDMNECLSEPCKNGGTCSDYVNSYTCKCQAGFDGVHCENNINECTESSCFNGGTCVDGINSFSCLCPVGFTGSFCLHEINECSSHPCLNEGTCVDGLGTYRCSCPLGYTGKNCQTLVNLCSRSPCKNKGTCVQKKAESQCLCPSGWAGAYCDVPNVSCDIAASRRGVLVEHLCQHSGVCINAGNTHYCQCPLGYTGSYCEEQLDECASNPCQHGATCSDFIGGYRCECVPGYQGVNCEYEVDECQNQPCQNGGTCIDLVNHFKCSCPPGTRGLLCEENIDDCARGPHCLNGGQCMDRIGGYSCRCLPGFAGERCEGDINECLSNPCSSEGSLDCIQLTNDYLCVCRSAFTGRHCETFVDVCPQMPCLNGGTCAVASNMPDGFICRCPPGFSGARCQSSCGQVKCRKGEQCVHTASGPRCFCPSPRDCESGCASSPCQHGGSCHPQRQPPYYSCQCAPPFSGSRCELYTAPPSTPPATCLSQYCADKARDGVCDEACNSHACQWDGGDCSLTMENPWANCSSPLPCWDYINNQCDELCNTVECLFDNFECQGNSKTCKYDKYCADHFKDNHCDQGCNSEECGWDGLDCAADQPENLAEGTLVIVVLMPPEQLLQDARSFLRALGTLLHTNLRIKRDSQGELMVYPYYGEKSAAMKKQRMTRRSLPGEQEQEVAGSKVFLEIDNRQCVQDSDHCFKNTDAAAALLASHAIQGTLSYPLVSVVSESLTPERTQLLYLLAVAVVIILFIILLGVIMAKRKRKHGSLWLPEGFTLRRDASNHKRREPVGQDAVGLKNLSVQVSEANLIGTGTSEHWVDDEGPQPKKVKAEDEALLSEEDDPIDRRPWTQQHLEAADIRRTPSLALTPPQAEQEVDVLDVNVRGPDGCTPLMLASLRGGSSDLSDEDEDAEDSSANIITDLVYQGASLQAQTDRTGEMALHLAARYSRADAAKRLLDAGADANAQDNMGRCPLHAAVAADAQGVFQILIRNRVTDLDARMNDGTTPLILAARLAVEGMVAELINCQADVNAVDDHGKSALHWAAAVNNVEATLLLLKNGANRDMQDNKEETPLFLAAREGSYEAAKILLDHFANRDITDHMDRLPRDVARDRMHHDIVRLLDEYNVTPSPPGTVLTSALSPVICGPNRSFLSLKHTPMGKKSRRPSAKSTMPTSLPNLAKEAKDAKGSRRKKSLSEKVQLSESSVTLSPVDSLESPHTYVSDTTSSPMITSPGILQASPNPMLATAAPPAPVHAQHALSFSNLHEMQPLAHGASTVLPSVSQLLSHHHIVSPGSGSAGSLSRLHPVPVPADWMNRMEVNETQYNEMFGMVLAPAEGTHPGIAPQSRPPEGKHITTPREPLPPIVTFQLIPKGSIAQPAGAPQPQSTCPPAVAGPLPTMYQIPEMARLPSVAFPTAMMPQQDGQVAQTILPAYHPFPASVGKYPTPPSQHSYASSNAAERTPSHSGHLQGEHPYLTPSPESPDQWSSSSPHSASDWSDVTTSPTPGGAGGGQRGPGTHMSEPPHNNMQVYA
# Chain of Pro-neuregulin-1, membrane-bound isoform (Homo sapiens) (Q02297 whole entry, looked up, the tested form may be a part, canonical isoform): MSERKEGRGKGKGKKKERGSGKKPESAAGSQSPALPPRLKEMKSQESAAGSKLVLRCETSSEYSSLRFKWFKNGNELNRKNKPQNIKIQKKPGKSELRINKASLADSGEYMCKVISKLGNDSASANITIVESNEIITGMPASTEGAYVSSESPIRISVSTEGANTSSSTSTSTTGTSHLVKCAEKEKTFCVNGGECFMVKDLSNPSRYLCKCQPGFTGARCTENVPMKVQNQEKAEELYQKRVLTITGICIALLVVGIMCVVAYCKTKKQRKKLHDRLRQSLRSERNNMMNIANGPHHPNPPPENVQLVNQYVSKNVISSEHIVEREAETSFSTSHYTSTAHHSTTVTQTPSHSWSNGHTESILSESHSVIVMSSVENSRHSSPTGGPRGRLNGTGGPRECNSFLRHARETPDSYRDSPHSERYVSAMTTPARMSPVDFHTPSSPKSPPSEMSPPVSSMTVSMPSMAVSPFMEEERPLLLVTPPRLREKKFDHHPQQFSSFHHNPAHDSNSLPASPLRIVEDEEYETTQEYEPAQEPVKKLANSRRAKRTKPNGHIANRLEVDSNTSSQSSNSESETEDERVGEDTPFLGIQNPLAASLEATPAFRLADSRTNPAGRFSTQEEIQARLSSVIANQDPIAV
# Chain of Torsin-1A-interacting protein 2 (Homo sapiens) (Q8NFQ8 whole entry, looked up): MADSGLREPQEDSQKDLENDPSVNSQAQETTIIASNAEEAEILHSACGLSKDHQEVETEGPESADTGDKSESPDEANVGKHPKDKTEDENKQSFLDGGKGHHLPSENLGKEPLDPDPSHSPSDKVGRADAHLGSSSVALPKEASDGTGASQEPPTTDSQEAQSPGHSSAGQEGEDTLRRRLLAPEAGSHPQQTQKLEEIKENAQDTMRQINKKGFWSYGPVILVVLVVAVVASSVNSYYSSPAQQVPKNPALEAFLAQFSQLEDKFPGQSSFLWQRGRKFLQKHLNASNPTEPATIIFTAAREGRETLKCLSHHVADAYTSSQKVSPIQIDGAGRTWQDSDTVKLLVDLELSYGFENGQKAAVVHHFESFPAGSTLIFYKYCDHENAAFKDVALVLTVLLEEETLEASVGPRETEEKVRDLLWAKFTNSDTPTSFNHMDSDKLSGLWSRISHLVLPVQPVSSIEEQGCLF
structure (smiles),measurement,setting,value
CCOC(=O)C[C@H]1[C@H](OC(=O)c2cc3ccccc3oc2=O)[C@@H](NC(=O)c2ccccc2)c2cc(OCCCO)ccc2N1C(=O)Cc1ccc(OC)cc1,composite z-score,[1],-0.297
same,composite z-score,[2],0.682
same,composite z-score,[3],-0.038
same,composite z-score,[4],0.575
same,composite z-score,[5],0.81
same,composite z-score,[6],0.147
same,composite z-score,[7],-0.1
same,z-score,[8],-0.265 (inactive)
same,composite z-score,[9],0.514
same,composite z-score,[10],0.0302
same,composite z-score,[11],-0.0867
same,z-score,[12],-0.196 (inactive)
same,z-score,[13],-1.08 (inactive)
same,z-score,[14],-0.846 (inactive)
same,composite z-score,[15],0.239
same,z-score,[16],2.9 (inactive)
C=C1C=C(Br)C2(OCCCO2)[C@H]2OC12 (some centres undefined),composite z-score,[1],-0.199
same,composite z-score,[2],0.249
same,composite z-score,[3],-0.128
same,composite z-score,[4],0.325
same,composite z-score,[5],-0.175
same,composite z-score,[6],-0.188
same,composite z-score,[7],-0.221
same,z-score,[8],1.04 (inactive)
same,composite z-score,[9],0.206
same,composite z-score,[10],0.0274
same,composite z-score,[11],-0.83
same,z-score,[12],-0.23 (inactive)
same,z-score,[13],-0.54 (inactive)
same,z-score,[14],0.405 (inactive)
same,composite z-score,[15],-0.38
same,z-score,[16],0.294 (inactive)
COc1c(C)cc(-c2cc3c(c(CCc4ccccc4)n2)[Si](C(C)C)(C(C)C)OC3)cc1C,composite z-score,[1],-0.496
same,composite z-score,[2],1.49
same,composite z-score,[3],-0.125
same,composite z-score,[4],0.358
same,composite z-score,[5],0.364
same,composite z-score,[6],-0.355
same,composite z-score,[7],0.578
same,z-score,[8],-0.14 (inactive)
same,composite z-score,[9],0.287
same,composite z-score,[10],-0.0346
same,composite z-score,[11],1.42
same,z-score,[12],-0.819 (inactive)
same,z-score,[13],-1.57 (inactive)
same,z-score,[14],-0.618 (inactive)
same,composite z-score,[15],0.778
same,z-score,[16],2.29 (inactive)
COc1ccc(/C=C/C(=O)c2cccc(OCC(=O)OC(C)(C)C)c2)cc1,composite z-score,[1],0.158
same,composite z-score,[2],0.0968
same,composite z-score,[3],-0.17
same,composite z-score,[4],-0.672
same,composite z-score,[5],-0.466
same,composite z-score,[6],0.421
same,composite z-score,[7],0.284
same,z-score,[8],4.17 (inactive)
same,composite z-score,[9],-0.126
same,composite z-score,[10],-0.226
same,composite z-score,[11],0.898
same,z-score,[12],0.0268 (inactive)
same,z-score,[13],-2.14 (inactive)
same,z-score,[14],10.9 (active)
same,composite z-score,[15],1.21
same,z-score,[16],0.328 (inactive)
O=C(NC(=S)Nc1ccc(CN2CCOCC2)cc1)c1ccccc1[N+](=O)[O-],outcome,[17],inactive
same,outcome,[18],inactive
same,outcome,[19],inactive
same,outcome,[20],inactive
O=C1CCC(C(=O)Nc2cccc(C(F)(F)F)c2)N1 (centres undefined),outcome,[17],inactive
same,outcome,[18],inactive
same,outcome,[19],inactive
CN1C(=O)c2cc(NC(=O)Nc3ccc(Cl)cc3)ccc2OC[C@H]2O[C@@H](CC(=O)NCCN3CCCCC3)CC[C@@H]21,outcome,[17],inactive
same,outcome,[18],inactive
same,outcome,[19],inactive
COc1cccc(S(=O)(=O)Nc2ccc3c(c2)[C@@H]2C[C@H](CC(=O)NC4CCCCC4)O[C@H](CO)[C@@H]2O3)c1,outcome,[17],inactive
same,outcome,[18],inactive
same,outcome,[19],inactive
same,outcome,[20],inactive
C[C@@H]1CN([C@@H](C)CO)C(=O)c2cccc(NC(=O)C3CC3)c2O[C@@H]1CN(C)C,outcome,[17],inactive
same,outcome,[18],inactive
same,outcome,[19],inactive
same,outcome,[20],inactive
CCOc1ccc(C(=O)NC(=S)Nc2ccccc2N2CCC(C)CC2)cc1[N+](=O)[O-],outcome,[17],inactive
same,outcome,[18],inactive
same,outcome,[19],inactive
COc1ccc(NC(=O)Nc2ccc3c(c2)C(=O)N([C@H](C)CO)C[C@@H](C)[C@@H](CN(C)S(=O)(=O)c2ccc(Cl)cc2)OCCCC[C@H](C)O3)cc1,outcome,[17],inactive
same,outcome,[18],inactive
same,outcome,[19],inactive
same,outcome,[20],inactive
COc1cccc(-c2cn(CC[C@@H]3CC[C@@H](NC(C)=O)[C@H](CO)O3)nn2)c1,outcome,[17],inactive
same,outcome,[18],inactive
same,outcome,[19],inactive
CCCNC(=O)Nc1ccc2c(c1)C(=O)N(C)C[C@H](OC)[C@@H](C)CN(C(=O)CC)[C@@H](C)CO2,outcome,[17],inactive
same,outcome,[18],inactive
same,outcome,[19],inactive
same,outcome,[20],inactive
COc1cccc(C#Cc2cnc3c(c2)C(=O)N([C@H](C)CO)C[C@@H](C)[C@@H](CN(C)C(=O)C2CCOCC2)O3)c1,outcome,[17],inactive
same,outcome,[18],inactive
same,outcome,[19],inactive
same,outcome,[20],inactive
COc1cccc(C2CC(c3cccs3)=NN2C(=O)c2ccco2)c1O (centres undefined),outcome,[17],inactive
same,outcome,[18],inactive
same,outcome,[19],inactive
same,outcome,[20],inactive
COc1ccc(NC(=O)c2noc(C(C)C)c2[N+](=O)[O-])cc1,outcome,[17],inactive
same,outcome,[18],inactive
same,outcome,[19],inactive
same,outcome,[20],inactive
C[C@@H]1CN([C@@H](C)CO)S(=O)(=O)c2ccc(C#Cc3ccccn3)cc2O[C@H]1CN(C)Cc1ccccc1,outcome,[17],inactive
same,outcome,[18],inactive
same,outcome,[19],inactive
CN1C(=O)c2cc(NC(=O)NC3CCCC3)ccc2OC[C@H]2O[C@@H](CC(=O)NC3CCC3)CC[C@@H]21,outcome,[17],inactive
same,outcome,[18],inactive
same,outcome,[19],inactive
C[C@@H]1CN([C@@H](C)CO)C(=O)c2cc(NC(=O)Nc3cccc4ccccc34)ccc2O[C@@H]1CN(C)C(=O)Nc1ccccc1,outcome,[17],inactive
same,outcome,[18],inactive
same,outcome,[19],inactive
COc1ccc(C#Cc2ccc3c(c2)O[C@@H](CN(C)C(C)=O)[C@@H](C)CN([C@H](C)CO)S3(=O)=O)cc1,outcome,[17],inactive
same,outcome,[18],inactive
same,outcome,[19],inactive
CC(C)(C)c1ccc(OCC(=O)NC(c2ccccc2)c2ccccc2)cc1,outcome,[17],inactive
same,outcome,[18],inactive
same,outcome,[19],inactive
COCCNC(=O)C[C@H]1C=C[C@@H](NS(=O)(=O)c2ccc(C)cc2)[C@H](CO)O1,outcome,[17],inactive
same,outcome,[18],inactive
same,outcome,[19],inactive
CO[C@@H]1CN(C)C(=O)c2cc(NC(=O)C3CC3)ccc2OC[C@H](C)N(C(=O)c2ccncc2)C[C@H]1C,outcome,[17],inactive
same,outcome,[18],inactive
same,outcome,[19],inactive
same,outcome,[20],inactive
CC(C)NC(=O)Nc1ccc2c(c1)CC(=O)N([C@@H](C)CO)C[C@@H](C)[C@@H](CN(C)Cc1ccc(Oc3ccccc3)cc1)O2,outcome,[17],inactive
same,outcome,[18],inactive
same,outcome,[19],inactive
C[C@H]1CN([C@@H](C)CO)S(=O)(=O)c2ccc(C#Cc3cccc(F)c3)cc2O[C@@H]1CN(C)C(=O)NC1CCCCC1,outcome,[17],inactive
same,outcome,[18],inactive
same,outcome,[19],inactive
COC(=O)N(C)C[C@H]1OCc2cn(nn2)CCCC(=O)N([C@H](C)CO)C[C@@H]1C,outcome,[17],inactive
same,outcome,[18],inactive
same,outcome,[19],inactive
same,outcome,[20],inactive
C[C@H]1CN([C@@H](C)CO)S(=O)(=O)c2ccc(C#Cc3ccccn3)cc2O[C@@H]1CN(C)Cc1ccccc1,outcome,[17],inactive
same,outcome,[18],inactive
same,outcome,[19],inactive
CN(C)C(=O)c1ccc(-c2ccc([C@H]3[C@H](CO)N4CCCCN(CCC(F)(F)F)C[C@@H]34)cc2)cc1,outcome,[17],inactive
same,outcome,[18],inactive
same,outcome,[19],inactive
same,outcome,[20],inactive
C[C@H]1CCCCO[C@H](CN(C)Cc2ccncc2)[C@@H](C)CN([C@@H](C)CO)C(=O)c2cc(NC(=O)CCCN(C)C)ccc2O1,outcome,[17],inactive
same,outcome,[18],inactive
same,outcome,[19],inactive
same,outcome,[20],inactive
COc1ccc(OC(C)C(=O)NC(C)c2ccccc2)cc1 (centres undefined),outcome,[17],inactive
same,outcome,[18],inactive
same,outcome,[19],inactive
same,outcome,[20],inactive
CC(C)NC(=O)Nc1ccc2c(c1)CC(=O)N([C@H](C)CO)C[C@@H](C)[C@H](CN(C)Cc1ccc3c(c1)OCO3)O2,outcome,[17],inactive
same,outcome,[18],inactive
same,outcome,[19],inactive
same,outcome,[20],inactive
